Test results published in PubChem BioAssay AID568 (Sanford-Burnham Center for Chemical Genomics, 2006).
Hit rate of the full screen: of about 83,000 compounds, fewer than 10 were called active. How the calls were made is not given here. A selection follows. Measured potencies and affinities stand elsewhere.

target: Heat shock cognate 71 kDa protein (Homo sapiens) (UniProt P11142); experiment: small molecules displacing fluorescent ligand from Hsc70 – biochemical, fluorescence polarization, primary screen (AID 568); settings: mP, at 20 µM, stronger effect = higher value
Sequence (P11142 whole entry, looked up): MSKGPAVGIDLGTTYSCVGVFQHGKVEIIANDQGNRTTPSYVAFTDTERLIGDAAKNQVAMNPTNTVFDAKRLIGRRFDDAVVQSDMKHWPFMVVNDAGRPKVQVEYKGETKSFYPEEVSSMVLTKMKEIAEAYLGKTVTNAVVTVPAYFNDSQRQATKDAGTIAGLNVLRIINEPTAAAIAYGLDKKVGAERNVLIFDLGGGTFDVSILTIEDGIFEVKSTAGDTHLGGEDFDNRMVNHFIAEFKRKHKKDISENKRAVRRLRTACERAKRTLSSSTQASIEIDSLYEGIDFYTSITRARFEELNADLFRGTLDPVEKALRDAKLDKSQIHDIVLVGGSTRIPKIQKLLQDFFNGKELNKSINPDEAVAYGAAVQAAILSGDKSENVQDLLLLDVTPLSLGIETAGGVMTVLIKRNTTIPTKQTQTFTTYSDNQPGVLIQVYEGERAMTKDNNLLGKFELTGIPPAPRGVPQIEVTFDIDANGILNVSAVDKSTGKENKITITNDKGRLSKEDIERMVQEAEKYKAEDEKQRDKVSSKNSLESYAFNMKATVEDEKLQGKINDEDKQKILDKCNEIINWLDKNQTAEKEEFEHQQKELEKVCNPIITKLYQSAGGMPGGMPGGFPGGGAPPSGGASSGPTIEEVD
Sequence (P11142 whole entry, looked up): as above

displacement, inactive:
O=C(Nc1cccc(Cl)c1N1CCCC1)c1cc2ccccc2o1 -2.4%
CCOC(=O)C1=NN(c2ccccc2)C2(S1)SC(C(C)=O)=C(C)N2c1ccccc1 (configuration not stated) 3.4%
Cc1noc(C)c1CSc1nnc2cc(C)c3ccccc3n12 -6.7%
Cc1ccc(C(=O)NCc2occc2C(=O)O)o1 2.4%
CCn1c2ccccc2c2nnc(SCC(=O)Nc3ncccn3)nc21 5.9%
COc1ccc(S(=O)(=O)NCC(=O)N(CC(=O)NCC2CCCO2)c2c(C)cccc2C)cc1 (configuration not stated) -3.5%
O=C(Nc1ccncc1)c1cc(F)cc(F)c1 3.6%
c1ccc2sc(N3CCN(Cc4nnnn4CC4CCCO4)CC3)nc2c1 (configuration not stated) 1.7%
Cn1c(SCc2ccc(F)cc2)nnc1-c1cccs1 -5%
CCOc1ccc(C(C#N)N2CCOCC2)cc1OC (configuration not stated) -4.5%
CCCCN(C(=O)c1cc(OC)c(OC)c(OC)c1)C1=CC2CCC(C1)N2C (configuration not stated) -2.2%
Cc1nn(-c2ccccn2)c2nc(-c3cccs3)cc(C(=O)N3CCOCC3)c12 0.1%
Cn1c(SCC(=O)NCc2ccc3c(c2)OCO3)nnc1-c1cccs1 -4.3%
COc1ccc(-c2nc(C)c(C(C)=O)n2O)cc1 3.1%
COC(=O)c1ccc(OCC(=O)c2ccccc2OC)cc1 2.4%
CCOC(=O)c1ccc2nc(NC(=O)c3cccs3)sc2c1 -11.3%
O=C(c1cccc(S(=O)(=O)N2CCCCC2)c1)N1CCN(S(=O)(=O)c2ccc(F)cc2)CC1 7.4%
N#Cc1ccccc1NC(=O)CSc1nnc(-c2ccccc2O)n1-c1ccccc1 -3.5%
CCN(CC)S(=O)(=O)c1cccc(C(=O)Nc2cccnc2)c1 4.9%
CCOC(=O)c1cccc(N2C(=O)C3C(C(=O)NC4CC4)C4(C)C=CC3(O4)C2C(=O)NC(C)(C)C)c1 (configuration not stated) 0.8%
COc1ccc(NC(=O)CSc2nc3ccccc3c(=O)n2CCNC(C)=O)cc1 1%
CC(C)c1ccc(-c2nnn(Cc3nc4ccccc4s3)n2)cc1 7.9%
CC1=C(C(=O)N2CCOCC2)C(c2cccs2)NC(=O)N1 (configuration not stated) 1.5%
Cc1c(NC2=NC(C)(C)Cc3ccccc32)c(=O)n(-c2ccccc2)n1C -0.6%
CCc1ccccc1NC(=O)N[C@@H](C)C(=O)O 4.3%
CCCCNC(=S)NNC(=O)c1ccco1 4%
CC1=C(C(=O)OC(C)C)C(c2c[nH]c3ccccc23)n2ncnc2N1 (configuration not stated) 4.3%
CNS(=O)(=O)c1cccc2cccnc12 5.1%
Cc1ccc(C)c(-n2c(SCC(=O)NCC3CCCO3)nnc2-c2ccoc2C)c1 (configuration not stated) -2.3%
O=C1C2C3C=CC(C3)C2C(=O)N1c1ccc2ccccc2n1 (configuration not stated) 6.3%
CCOC(=O)c1c(NC(=O)CSc2nnc(-c3cccnc3)o2)sc2c1CCC2 -5%
Cn1c(CNC(=O)c2cccs2)nnc1SCC(=O)Nc1ccc(Cl)cc1 1.1%
COc1ccc(Br)cc1CNC(=O)CCc1nc(-c2ccccc2F)no1 0%
COC(=O)c1[nH]nc2c1C(=O)N(C1CCCCC1)C2=O 2.9%
CCCC1CCC(C2=N/C(=C\c3ccc(OC)c(OC)c3)C(=O)O2)CC1 (configuration not stated) -5%
Cn1c(CCN2CCN(c3ccccc3)CC2)nc2cc(NC(=O)c3ccco3)ccc21 0.4%
O=C(COC(=O)c1cccnc1)c1ccc(Cl)c(Cl)c1 -1.2%
CCn1c(COc2ccccc2C)nnc1SCC(=O)CC(=O)Nc1ccccc1 2.2%
CN(Cc1ccccc1)C(=O)c1ccc2c(c1)OCCO2 0.2%
Cn1cc(S(=O)(=O)CC(=O)Nc2ccc3c(c2)OCCO3)c2ccccc21 7.1%
NC(=O)c1ccccc1N/C=C/C(=O)c1ccco1 5.3%
CCN1CCN(CCCNC(=O)C2CCCN(c3nnc(-n4cccc4)s3)C2)CC1 (configuration not stated) 7%
Cc1ccc2oc(=O)c3cnn(CC(=O)NCCN4CCOCC4)c3c2c1 2.8%
Cc1c(C(=O)O)oc2ccc(S(=O)(=O)NCc3ccccc3)cc12 -0.1%
COc1ccc(C(c2nnnn2Cc2cccs2)N2CCN(c3ccccc3F)CC2)cc1 (configuration not stated) -2.2%
CC(=O)NCCn1c(SCC(=O)NCCC2=CCCCC2)nc2ccccc2c1=O -4.3%
Cc1cc(C)cc(N(C(=O)c2ccc3c(c2)OCO3)C2C=CS(=O)(=O)C2)c1 (configuration not stated) -3.3%
CCN(CC)S(=O)(=O)c1ccc(-c2nnc(SCc3nnc(-c4ccc(C)cc4)o3)n2CC)cc1 -2.9%
CC(C)(C)C(=O)CNS(=O)(=O)c1ccc(S(=O)(=O)NC2CCCC2)cc1 2.7%
Cc1ccc(OC(C)C)c(CN(CCO)CCO)c1 -3.1%
COc1ccc(S(=O)(=O)N2CCSC2c2ccc(N)cc2)cc1 (configuration not stated) 2.5%
CSc1nn(CCc2ccncc2)c(=S)s1 -0.7%
COc1cc(NC(=O)c2cc(C)on2)cc(OC)c1OC 8%
N#C/C(=C\Nc1ccc2c(c1)OCCO2)c1nc2ccccc2[nH]1 -23.3%
CC(C)c1[nH]nc2c1C(Cc1ccccc1)C(C#N)=C(N)O2 (configuration not stated) 5.2%
COc1ccccc1N1CCN(C(=O)c2c(-c3ccccc3Cl)noc2C)CC1 -6.4%
CC(=O)Nc1ccc(S(=O)(=O)Nc2cccc(N(C)S(C)(=O)=O)c2)cc1 -0.7%
CCOc1ccc(S(=O)(=O)Nc2ccccc2SC)cc1 -1.7%
NC(=O)c1ccsc1NC(=O)COc1ccccc1 9.1%
COC(=O)c1c(NS(C)(=O)=O)sc2c1CCCC2 3.6%
COc1ccc(NC(=O)CCn2nc(C)cc2C)cc1 -4.3%
O=C(CSc1nnc(Cn2c(=O)sc3ccccc32)n1CCc1ccccc1)N1CCCC1 1.9%
